# PubChem BioAssay (NCATS)
# “And” between values parts separate entries of the source, which are not always exact repeats. Equal values may be shown once. Inconclusive results are not listed. A structure can be active in one record and inactive in another. The list shows a part of the results. The source made the active and inactive calls. Unless noted, calls follow the shape of the dose curve; as a rule, active = well fitted curve in the direction sought with a large enough effect; inconclusive = small, poorly fitted or top-dose-only effect, or another doubt; inactive = no such curve, though single readings can be large; an effect the other way counts as inactive or inconclusive.
# Experiments:
# [1] = biological target: Vitamin D3 receptor (Homo sapiens) (UniProt P11473); experiment: qHTS for Inhibitors of the vitamin D receptor (VDR): Hit Validation in Primary Screen (AID 602199); details: VDR-coactivator inhibition assay, qHTS confirmation; also: potency is read from the fitted curve at half-maximal effect
# Sequence of Vitamin D3 receptor (Homo sapiens) (P11473 whole entry, looked up, the tested form may be a part): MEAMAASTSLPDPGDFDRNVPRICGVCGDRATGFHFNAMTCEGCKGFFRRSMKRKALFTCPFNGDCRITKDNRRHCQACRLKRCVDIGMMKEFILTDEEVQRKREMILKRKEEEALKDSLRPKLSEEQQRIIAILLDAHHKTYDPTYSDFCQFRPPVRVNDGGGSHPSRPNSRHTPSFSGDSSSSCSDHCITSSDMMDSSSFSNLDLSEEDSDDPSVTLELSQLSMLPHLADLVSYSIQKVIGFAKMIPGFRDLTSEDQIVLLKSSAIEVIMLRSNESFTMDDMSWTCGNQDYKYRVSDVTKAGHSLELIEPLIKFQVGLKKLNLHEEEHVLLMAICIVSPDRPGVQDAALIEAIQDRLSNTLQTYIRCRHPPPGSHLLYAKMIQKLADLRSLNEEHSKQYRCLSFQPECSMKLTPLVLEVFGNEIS
# Method in brief: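 Fluorescence polarization assay of VDR binding to Alexa 647-labelled SRC2-3 coactivator peptide: 800nM VDR with 5uM LG19078 agonist, compounds, 2 h at room temperature, read Ex 620 nm/Em 688 nm.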
# [2] = qHTS for Inhibitors of the vitamin D receptor (VDR): Hit Validation using a Texas Red Assay (AID 602201); also: potency is read from the fitted curve at half-maximal effect
# Method in brief: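 Fluorescence polarization (Ex 595/Em 615 nm) of Texas Red (7 nM) with 1.5 uM VDR-LBD and LG19078 (final concentrations). Compounds were incubated for 2 hours at room temperature.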
# [3] = biological target: Vitamin D3 receptor (Homo sapiens) (UniProt P11473); experiment: qHTS for Inhibitors of the vitamin D receptor (VDR): Hit Validation using a Beta-Lactamase Assay (AID 602202); also: % is scaled to controls: 0 for no effect and ±100 for the full control effect
# Method in brief: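 Stably transfected HEK293 cells express a VDR–GAL4 DNA-binding-domain fusion driving a UAS beta-lactamase reporter, stimulated by agonist LG190178. Compounds were added 4 h after plating and incubated 18 h. A FRET beta-lactam substrate was then added for 2 h and cleaved substrate emission read at 447 nm.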
# [4] = qHTS for Inhibitors of the vitamin D receptor (VDR): Hit Validation using a Cytotoxicity Assay (AID 602204);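 also: plate controls were DMSO for no effect and high-concentration cycloheximide for full effect; nearly all actives have a fitted effect of over 75% in size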
# Method in brief: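 Plated cells (20,000/well) incubate 4 h, receive test compounds, and incubate 18 h more. A luminescent reagent measuring ATP from living cells is added and read after 30 min.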
# [5] = biological target: Bifunctional 3'-5' exonuclease/ATP-dependent helicase WRN (Homo sapiens) (UniProt Q14191); experiment: qHTS for Inhibitors of WRN Helicase: Confirmatory Assay for Cherry-picked Compounds. (AID 720497); also: series mostly up to about 57 µM; nearly all actives have a fitted effect of over 65% in size
# Sequence of Bifunctional 3'-5' exonuclease/ATP-dependent helicase WRN (Homo sapiens) (Q14191 whole entry, looked up): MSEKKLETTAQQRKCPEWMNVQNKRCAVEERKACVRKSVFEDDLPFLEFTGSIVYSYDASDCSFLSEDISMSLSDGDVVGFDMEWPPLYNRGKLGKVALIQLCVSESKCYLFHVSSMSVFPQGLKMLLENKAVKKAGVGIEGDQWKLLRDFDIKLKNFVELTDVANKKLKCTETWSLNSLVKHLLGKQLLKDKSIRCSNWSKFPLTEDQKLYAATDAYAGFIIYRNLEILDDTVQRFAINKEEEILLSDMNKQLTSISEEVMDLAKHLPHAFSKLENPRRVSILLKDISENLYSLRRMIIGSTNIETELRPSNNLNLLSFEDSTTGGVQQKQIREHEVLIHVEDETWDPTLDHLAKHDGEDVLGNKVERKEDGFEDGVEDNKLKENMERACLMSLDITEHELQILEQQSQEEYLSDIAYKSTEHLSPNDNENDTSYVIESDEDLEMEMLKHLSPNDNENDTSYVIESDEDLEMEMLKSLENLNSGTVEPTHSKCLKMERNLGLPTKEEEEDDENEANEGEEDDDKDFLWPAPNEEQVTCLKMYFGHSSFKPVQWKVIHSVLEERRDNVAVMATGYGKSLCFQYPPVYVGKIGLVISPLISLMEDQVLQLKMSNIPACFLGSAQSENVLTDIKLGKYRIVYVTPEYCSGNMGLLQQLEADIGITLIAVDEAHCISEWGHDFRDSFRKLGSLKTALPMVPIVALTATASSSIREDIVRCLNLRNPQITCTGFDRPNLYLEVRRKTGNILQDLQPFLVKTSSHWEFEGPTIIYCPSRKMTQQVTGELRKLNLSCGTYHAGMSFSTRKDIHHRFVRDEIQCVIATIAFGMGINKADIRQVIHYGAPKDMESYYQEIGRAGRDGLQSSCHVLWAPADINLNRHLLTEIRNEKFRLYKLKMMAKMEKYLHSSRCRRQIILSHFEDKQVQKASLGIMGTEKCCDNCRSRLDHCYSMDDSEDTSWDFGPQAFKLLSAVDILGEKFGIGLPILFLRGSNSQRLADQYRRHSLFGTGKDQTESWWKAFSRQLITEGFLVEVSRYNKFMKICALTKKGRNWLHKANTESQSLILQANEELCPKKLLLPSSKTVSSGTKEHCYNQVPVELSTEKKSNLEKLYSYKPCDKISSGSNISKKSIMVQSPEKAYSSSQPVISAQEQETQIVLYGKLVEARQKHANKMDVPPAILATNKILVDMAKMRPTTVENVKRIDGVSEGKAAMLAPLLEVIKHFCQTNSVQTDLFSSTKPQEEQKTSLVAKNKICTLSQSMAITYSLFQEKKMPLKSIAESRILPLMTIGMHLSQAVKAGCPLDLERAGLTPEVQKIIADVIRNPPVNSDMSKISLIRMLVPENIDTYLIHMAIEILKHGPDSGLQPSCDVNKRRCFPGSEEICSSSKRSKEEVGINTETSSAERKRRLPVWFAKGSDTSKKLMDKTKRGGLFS
# Method in brief: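 WRN (20 nM) was preincubated 15 min at RT with compound, then started with 100 nM forked duplex oligonucleotide and 2 mM ATP. Unwinding was read kinetically by red fluorescence (ex 525/em 598 nm), normalized to enzyme-free and uninhibited controls.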
# [6] = qHTS for Inhibitors of WRN Helicase: Thiazole Orange DNA Binding Counterscreen (AID 720499);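 also: drop in dye fluorescence marks compound binding to DNA; % is scaled to controls: 0 for no effect and ±100 for the full control effect; nearly all actives have a fitted effect of over 60% in size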
# Method in brief: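 Thiazole orange displacement counterscreen: compounds added to 50 nM unlabeled DNA with 100 nM ThO. Fluorescence (ex 480, em 530 nm) read after 15 min at room temperature; activity flags nonspecific DNA binding.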
# [7] = biological target: RecQ-like DNA helicase BLM (Homo sapiens) (UniProt P54132); experiment: qHTS for Inhibitors of WRN Helicase: BLM Helicase Counterscreen for WRN Inhibitors (AID 720503);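 also: plate controls were DMSO vehicle for no effect and enzyme-free control wells for full effect; nearly all actives have a fitted effect of over 60% in size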
# Method in brief: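 1 nM BLM, Tris pH 8.0/NaCl/MgCl2/DTT/Tween-20; cpd preinc 15 min RT; start w/ 100 nM DNA + 2 mM ATP final; fluorescence (ex 525/em 598) two reads 15 min apart; normalized to enzyme-free and DMSO controls.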
# [8] = biological target: Vitamin D3 receptor (Homo sapiens) (UniProt P11473); experiment: qHTS assay for small molecule antagonists of vitamin D receptor signaling (AID 588541; calls by dose curve; also: potency is read from the fitted curve at half-maximal effect)
# Method in brief: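 VDR-UAS-bla HEK293T cells (2000/well, 2% charcoal-stripped FBS) were treated with titrated compounds plus 1-alpha,25-dihydroxyvitamin D3 (50 nM or 3 nM final) for 16 h at 37 C. CCF4 beta-lactamase fluorescence was read; Hill fits gave IC50.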
# [9] = qHTS assay for small molecule agonists of retinoid X receptor alpha signaling (AID 588544; calls by dose curve; also: potency is read from the fitted curve at half-maximal effect;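 as to activation: 0% = DMSO basal wells and 100% = reference agonist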); details: HEK293T RXRa-UAS-bla, beta-lactamase reporter, 18 h; 530 nm emission
# [10] = biological target: Retinoic acid receptor RXR-alpha (Homo sapiens) (UniProt P19793); experiment: as above
# Sequence of Retinoic acid receptor RXR-alpha (Homo sapiens) (P19793 whole entry, looked up): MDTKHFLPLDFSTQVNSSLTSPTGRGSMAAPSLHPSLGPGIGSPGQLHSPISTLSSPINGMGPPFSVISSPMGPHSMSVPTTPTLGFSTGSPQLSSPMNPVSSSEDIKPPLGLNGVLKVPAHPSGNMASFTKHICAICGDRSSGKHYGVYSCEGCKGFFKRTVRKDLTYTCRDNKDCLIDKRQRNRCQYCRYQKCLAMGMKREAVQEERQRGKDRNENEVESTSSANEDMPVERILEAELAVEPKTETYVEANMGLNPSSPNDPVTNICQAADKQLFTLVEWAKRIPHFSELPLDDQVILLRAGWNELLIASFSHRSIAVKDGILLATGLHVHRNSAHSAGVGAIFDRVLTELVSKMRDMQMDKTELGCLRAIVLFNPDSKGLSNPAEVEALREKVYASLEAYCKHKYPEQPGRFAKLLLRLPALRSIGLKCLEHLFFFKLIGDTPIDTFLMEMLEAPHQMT
# [11] = qHTS assay for small molecule antagonists of retinoid X receptor alpha signaling (AID 588546; active = well fitted inhibition curve with a large enough effect in the signal ratio, with a control signal flat, not every such curve was filed as active; the % refers to the signal ratio; also: potency is read from the fitted curve at half-maximal effect;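 as to max response: cells stimulated with 9-cis-retinoic acid as agonist; % is scaled to controls: 0 for no effect and ±100 for the full control effect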); details: HEK293T RXRa-UAS-bla, beta-lactamase ratio, antagonist mode; measured here: W530 green channel, cytotoxicity proxy
# Method in brief: (§1)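 Beta-lactamase reporter inhibition, read as CCF4 fluorescence ratio (ex 405, em 460/530 nm) after 2 h at RT. HEK293T UAS-bla cells, 2500/well, were stimulated with 9-cis-RA at 500 or 100 nM final alongside test compound for 18 h at 37 C.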
# [12] = biological target: Retinoic acid receptor RXR-alpha (Homo sapiens) (UniProt P19793); experiment: as above; details: HEK293T RXRa-UAS-bla, beta-lactamase ratio, antagonist mode
# Method in brief: as §1
# [13] = qHTS assay for small molecule agonists of the antioxidant response element (ARE) signaling pathway (AID 651741; active = well fitted activation curve with a large enough effect in the signal ratio; the % refers to the signal ratio; also: potency is read from the fitted curve at half-maximal effect)
# Method in brief: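 ARE-bla HepG2 cells (beta-lactamase reporter under ARE control) were plated at 2,000 cells/well, preincubated 5 h at 37 C/5% CO2, then treated with DMSO-dissolved compounds for 16 h at 37 C; LiveBLAzer B/G FRET substrate added, fluorescence read after 2 h at room temperature.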
# [14] = qHTS assay for small molecule agonists of the antioxidant response element (ARE) signaling pathway measured by Nrf2-dependant transcriptional activity (AID 720636; active = well fitted curve in the direction sought with a large enough effect in the repeat runs; an effect the other way counts as inactive or inconclusive; also: potency is read from the fitted curve at half-maximal effect;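 as to activation: HepG2 cells with an ARE-driven luciferase reporter; % of control where 0% means no effect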)
# Method in brief: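 We exposed ARE-luc HepG2 cells, seeded in assay medium with 1% dialyzed FBS and allowed 6 hr to adhere, to test compounds overnight (16 hr, 37 C) before measuring luciferase with ONE-Glo.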
# [15] = qHTS assay for environmental chemicals that activate the Aryl hydrocarbon Receptor (AhR) signaling pathway (AID 651777); details: 1A2-DRE human hepatoma cells, luciferase, 24 h; activation: stronger effect = higher value; also: % of control where 0% means no effect; nearly all actives have a fitted effect of over 15% in size
# Method in brief: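 Induction of CYP1A2 transcription through AhR is detected by luciferase in 1A2-DRE hepatoma cells. Compounds or DMSO act for 24 hr at 37 C before a 30 min One-Glo step at room temperature.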
# [16] = biological target: Peroxisome proliferator-activated receptor alpha (Homo sapiens) (UniProt Q07869); experiment: qHTS assay for small molecule agonists of the peroxisome proliferator-activated receptor alpha (PPARalpha) signaling pathway (AID 651778); details: PathHunter PPARalpha complementation, chemiluminescence, 6 h; max response: stronger effect = higher value; also: % of control where 0% means no effect
# Sequence of Peroxisome proliferator-activated receptor alpha (Homo sapiens) (Q07869 whole entry, looked up): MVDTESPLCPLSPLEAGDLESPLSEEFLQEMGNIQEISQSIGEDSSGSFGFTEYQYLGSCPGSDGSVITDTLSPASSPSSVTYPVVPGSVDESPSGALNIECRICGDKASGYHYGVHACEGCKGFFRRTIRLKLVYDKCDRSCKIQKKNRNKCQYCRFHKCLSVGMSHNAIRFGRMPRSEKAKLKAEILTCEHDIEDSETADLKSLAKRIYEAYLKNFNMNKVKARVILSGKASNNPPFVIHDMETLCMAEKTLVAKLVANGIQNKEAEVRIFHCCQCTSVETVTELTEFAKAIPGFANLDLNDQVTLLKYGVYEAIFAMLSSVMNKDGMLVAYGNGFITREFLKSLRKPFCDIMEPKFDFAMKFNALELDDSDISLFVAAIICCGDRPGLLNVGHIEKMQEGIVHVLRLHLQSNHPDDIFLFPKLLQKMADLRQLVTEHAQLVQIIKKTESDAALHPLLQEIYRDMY
# Method in brief: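 Cells plated at 2,000/well and held overnight at 37 C, 5% CO2, then compound added by pin tool for 6 hr; after PathHunter detection reagent and 60 min at room temperature, chemiluminescence from enzyme complementation was read.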
# [17] = qHTS assay for small molecule agonists of the antioxidant response element (ARE) signaling pathway measured by Nrf2-dependant transcriptional activity - cell viability counter screen (AID 720653; active = well fitted curve in the direction sought with a large enough effect in the repeat runs; an effect the other way counts as inactive or inconclusive; also: potency is read from the fitted curve at half-maximal effect); details: ARE-bla HepG2 viability, CellTiter-Glo ATP luminescence, 16 h; max response: stronger effect = lower value
# Method in brief: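 ARE-bla HepG2 cells (2,000/well) rested 5 hrs at 37C/5% CO2, then exposed to compounds in DMSO for 16 hrs. Viability was read in the same wells as intracellular ATP by luminescence, 30 min at room temperature after reagent addition.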
# [18] = qHTS assay for cell viability of HEK293 cells (AID 743288); details: ATP luminescence (CellTiter-Glo), 18 h; max response: stronger effect = lower value; also: nearly all actives have a fitted effect of over 50% in size; also: potency is read from the fitted curve at half-maximal effect; as to max response: % is scaled to controls: 0 for no effect and ±100 for the full control effect
# Method in brief: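 Parental HEK293 cells, 2,000 per well, preincubated at least 5 h at 37 C, then exposed to compounds in DMSO for 18 h at 37 C. Viability by CellTiter-Glo ATP luminescence after 30 min at room temperature.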
# [19] = qHTS assay for cell viability of the p53RE-bla HCT-116 cell line (AID 743292); also: nearly all actives have a fitted effect of over 55% in size; also: potency is read from the fitted curve at half-maximal effect
# Method in brief: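 In this qHTS counter-screen, metabolically competent p53RE-bla HCT-116 cells were counted via their ATP content. Compounds were applied for 16 h at 37 C and luciferase-coupled luminescence was measured.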
# [20] = biological target: Peroxisome proliferator-activated receptor gamma (Homo sapiens) (UniProt P37231); experiment: qHTS assay for small molecule antagonists of peroxisome proliferator-activated receptor gamma signaling (AID 588537; active = well fitted inhibition curve with a large enough effect in the signal ratio, with a control signal flat, not every such curve was filed as active; the % refers to the signal ratio; also: potency is read from the fitted curve at half-maximal effect)
# Sequence of Peroxisome proliferator-activated receptor gamma (Homo sapiens) (P37231 whole entry, looked up): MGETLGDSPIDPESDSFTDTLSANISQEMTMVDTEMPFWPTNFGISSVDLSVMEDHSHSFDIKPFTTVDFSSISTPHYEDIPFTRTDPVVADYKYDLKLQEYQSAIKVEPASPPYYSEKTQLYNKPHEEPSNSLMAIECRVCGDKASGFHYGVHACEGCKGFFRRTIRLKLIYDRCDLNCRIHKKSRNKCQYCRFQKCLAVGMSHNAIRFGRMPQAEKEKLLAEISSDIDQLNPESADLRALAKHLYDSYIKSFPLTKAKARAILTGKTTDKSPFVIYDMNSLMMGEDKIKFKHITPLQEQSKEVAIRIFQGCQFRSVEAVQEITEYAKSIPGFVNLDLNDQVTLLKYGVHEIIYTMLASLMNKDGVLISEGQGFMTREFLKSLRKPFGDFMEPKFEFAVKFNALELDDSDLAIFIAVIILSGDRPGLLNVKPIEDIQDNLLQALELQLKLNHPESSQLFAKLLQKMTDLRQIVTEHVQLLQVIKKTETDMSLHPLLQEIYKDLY
# Method in brief: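 PPAR-gamma-UAS-bla HEK293 cells (3000/well, 1% charcoal/dextran-stripped FBS) were preincubated 6-6.5 h at 37 C, given titrated compounds, then stimulated with 50 nM rosiglitazone for 16 h. Beta-lactamase activity was read with CCF4 dye; IC50 came from Hill fits.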
# [21] = biological target: Thyroid hormone receptor beta (Homo sapiens) (UniProt P10828); experiment: qHTS assay for small molecule agonists of thyroid hormone receptor beta signaling (AID 588545; calls by dose curve;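 also: 0% = DMSO only and 100% = 10 nM T3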)
# Sequence of Thyroid hormone receptor beta (Homo sapiens) (P10828 whole entry, looked up): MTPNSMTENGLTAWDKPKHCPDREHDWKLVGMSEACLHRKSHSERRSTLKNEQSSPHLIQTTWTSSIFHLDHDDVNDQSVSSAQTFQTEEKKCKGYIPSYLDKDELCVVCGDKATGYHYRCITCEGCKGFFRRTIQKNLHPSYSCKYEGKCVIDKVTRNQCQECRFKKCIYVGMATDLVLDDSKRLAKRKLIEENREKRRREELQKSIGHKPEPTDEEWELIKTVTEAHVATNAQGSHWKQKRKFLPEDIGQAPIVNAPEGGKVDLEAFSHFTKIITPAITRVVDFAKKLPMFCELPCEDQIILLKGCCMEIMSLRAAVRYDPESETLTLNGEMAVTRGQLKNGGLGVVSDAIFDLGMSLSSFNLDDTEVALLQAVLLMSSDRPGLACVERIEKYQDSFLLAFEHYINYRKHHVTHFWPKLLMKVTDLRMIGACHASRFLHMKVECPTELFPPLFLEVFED
# Method in brief: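 Compounds were tested as agonists in TR-UAS-bla-GripTite HEK 293 cells. After 18 hrs at 37 C, CCF4 substrate was added and fluorescence read after 2 hrs at room temperature.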
# [22] = qHTS assay for small molecule activators of the human pregnane X receptor (PXR) signaling pathway (AID 720659; call rule not given here; also: 0% is about no effect)
# [23] = biological target: Luciferin 4-monooxygenase (Photinus pyralis) (UniProt P08659); experiment: Biochemical firefly luciferase enzyme assay for NPC (AID 624030);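 also: purified P. pyralis luciferase at 10 nM with luciferin and ATP substrate; series mostly up to about 59 µM; 0% = DMSO and -100% = full luciferase inhibition by PTC124 control; nearly all actives have a fitted effect of over 70% in size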
# Sequence of Luciferin 4-monooxygenase (Photinus pyralis) (P08659 whole entry, looked up): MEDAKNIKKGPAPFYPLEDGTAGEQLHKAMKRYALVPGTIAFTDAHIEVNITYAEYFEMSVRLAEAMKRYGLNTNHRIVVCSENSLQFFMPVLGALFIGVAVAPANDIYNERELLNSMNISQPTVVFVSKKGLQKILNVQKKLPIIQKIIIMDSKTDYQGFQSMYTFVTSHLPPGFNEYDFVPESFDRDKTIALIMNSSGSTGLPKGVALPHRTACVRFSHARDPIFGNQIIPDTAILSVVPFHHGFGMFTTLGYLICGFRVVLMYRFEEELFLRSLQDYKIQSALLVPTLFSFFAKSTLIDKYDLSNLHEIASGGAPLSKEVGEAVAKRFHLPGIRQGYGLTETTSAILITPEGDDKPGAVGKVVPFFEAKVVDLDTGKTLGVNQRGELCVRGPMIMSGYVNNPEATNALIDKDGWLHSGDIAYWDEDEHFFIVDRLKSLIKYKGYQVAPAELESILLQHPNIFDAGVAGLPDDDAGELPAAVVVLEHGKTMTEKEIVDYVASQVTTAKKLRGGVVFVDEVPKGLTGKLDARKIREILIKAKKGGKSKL
# Method in brief: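 Counter-screen for direct inhibition of the luciferase enzyme by approved-drug library compounds, run at 10 nM enzyme in 50 mM Tris acetate (final). Luminescence was read within 5 min of enzyme-buffer addition and normalized to PTC124 versus DMSO (0%).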
# [24] = biological target: Vitamin D3 receptor (Homo sapiens) (UniProt P11473); experiment: qHTS assay for small molecule agonists of vitamin D receptor signaling (AID 588543; calls by dose curve;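 also: 0% = DMSO basal and 100% = reference agonist control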)
# Method in brief: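 VDR-UAS-bla HEK293T cells, 2000/well, 2% charcoal-stripped FBS; compound titration 16 h at 37 C; CCF4 beta-lactamase ratio read. Normalized to 50 nM 1-alpha,25-dihydroxyvitamin D3 (100%) and DMSO; Hill fit gives EC50, efficacy.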
# [25] = qHTS assay for small molecule activators of the p53 signaling pathway (AID 651743; active = well fitted activation curve with a large enough effect in the signal ratio, not every such curve was filed as active; the % refers to the signal ratio; also: potency is read from the fitted curve at half-maximal effect); details: HCT-116 p53RE-bla, beta-lactamase FRET ratio, 16 h; activation: stronger effect = higher value
# Method in brief: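 p53RE-bla HCT-116 cells with a stably integrated beta-lactamase reporter under p53 response elements were plated, rested 5 hours at 37 C/5% CO2, then exposed to compounds in DMSO for 16 hours at 37 C. LiveBLAzer B/G FRET substrate was read after 2 hours at room temperature.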
# [26] = qHTS assay for small molecule activators of the nuclear factor-kappa B (NF-kB) signaling pathway (AID 651749; active = well fitted activation curve with a large enough effect in the signal ratio; the % refers to the signal ratio; also: series mostly up to about 77 µM; % of control where 0% means no effect); details: NF-kB-bla ME-180 cells, beta-lactamase FRET ratio, 16 h; activation: stronger effect = higher value
# Method in brief: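 ME-180 cells stably carrying a beta-lactamase reporter under an NF-kB response element were exposed to compound or DMSO vehicle for 16 hr at 37C, 5% CO2. Pathway activation was read by FRET, since reporter expression disrupts FRET.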
# [27] = biological target: Nuclear receptor subfamily 1 group I member 2 (Rattus norvegicus) (UniProt Q9R1A7); experiment: qHTS assay for small molecule activators of the rat pregnane X receptor (rPXR) signaling pathway (AID 651751; call rule not given here; also: 0% is about no effect); details: rPXR reporter cells, luciferase (One-Glo), 24 h
# [28] = biological target: Peroxisome proliferator-activated receptor delta (Homo sapiens) (UniProt Q03181); experiment: qHTS assay for small molecule agonists of peroxisome proliferator-activated receptor delta signaling (AID 588534; calls by dose curve;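 also: 0% = DMSO basal wells and 100% = positive control agonist at 10 µM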)
# Sequence of Peroxisome proliferator-activated receptor delta (Homo sapiens) (Q03181 whole entry, looked up): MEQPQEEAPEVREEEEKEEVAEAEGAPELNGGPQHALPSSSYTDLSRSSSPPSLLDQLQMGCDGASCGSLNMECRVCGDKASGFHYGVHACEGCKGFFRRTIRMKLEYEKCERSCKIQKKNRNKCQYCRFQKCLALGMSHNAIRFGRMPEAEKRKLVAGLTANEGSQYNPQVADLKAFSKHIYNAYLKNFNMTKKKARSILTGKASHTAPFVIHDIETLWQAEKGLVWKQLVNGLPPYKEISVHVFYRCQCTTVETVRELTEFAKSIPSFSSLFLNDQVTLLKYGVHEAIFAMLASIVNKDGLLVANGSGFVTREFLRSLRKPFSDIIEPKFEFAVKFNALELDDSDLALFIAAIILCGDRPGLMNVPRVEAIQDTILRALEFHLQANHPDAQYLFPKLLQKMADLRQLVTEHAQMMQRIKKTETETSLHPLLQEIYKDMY
# Method in brief: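 Cell-based beta-lactamase reporter assay run in agonist mode: cells seeded and incubated 5 hrs at 37 C, compounds added and incubated 18 hrs at 37 C. CCF4 dye fluorescence read after 2 hrs at RT; EC50 and efficacy from Hill fits.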
# [29] = biological target: Nuclear receptor ROR-gamma (Homo sapiens) (UniProt P51449); experiment: qHTS assay for small molecule antagonists of the retinoid-related orphan receptor gamma (ROR-gamma) signaling pathway (AID 651802); also: series mostly up to about 92 µM; % is scaled to controls: 0 for no effect and ±100 for the full control effect; nearly all actives have a fitted effect of over 60% in size
# Method in brief: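 CHO cells carrying TET-inducible ROR-gamma and an ROR response element–luciferase reporter were exposed to compound, then induced with doxycycline. After 16hr at 37C, luminescence was read; lower signal indicates antagonism.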
smiles,measurement,setting,value
O=C(O)CCn1cc(C=C2C(=O)NC(=S)NC2=O)c(-c2cccc(Br)c2)n1,Potency,[1],6.7 µM (active)
same,Potency,[2],inactive
same,outcome,[3],inactive
same,outcome,[4],inactive
same,outcome,[5],inactive
same,outcome,[6],inactive
same,outcome,[7],inactive
CN1CCC(O)(c2cccs2)C(C(=O)c2cccs2)C1 (stereo not given),Potency,[2],28.2 µM (active)
O=C1NC(=O)C(=Cc2ccc(-c3ccc(S(=O)(=O)N4CCOCC4)cc3)o2)C(=O)N1,Potency,[2],inactive
S=C([S-])NCCNC(=S)[S-].[Zn+2],Potency,[8],inactive
same,max response,[9],2.58%
same,Potency,[10],inactive
same,max response,[11],-2.08% and 15.4%
same,max response,[12],15.4% (inactive) and -59.9% (inactive)
same,Potency,[13],21.7 µM (active) and 27.3 µM (active)
same,Potency,[14],inactive and 68.6 µM (active)
CCC[CH2][Sn]([CH2]CCC)([CH2]CCC)[O][Sn]([CH2]CCC)([CH2]CCC)[CH2]CCC,Potency,[8],22.4 µM (active)
same,Potency,[10],0.355 µM (active)
same,Potency,[13],27.3 µM (active)
same,activation,[15],0.111% (inactive)
same,max response,[16],5.55% (inactive)
same,Potency,[17],22.4 µM (active)
same,Potency,[18],31.6 µM (active)
same,Potency,[19],22.4 µM (active)
Cc1ccc(N2C(=O)NC(=O)/C(=C\c3cnc(-c4ccccc4)nc3)C2=O)cc1,Potency,[2],inactive
Cc1nn(Cc2ccccc2)c(C)c1C=C1C(=O)NC(=S)NC1=O,Potency,[2],inactive
CCOCn1c(-c2ccc(Cl)cc2)c(C#N)c(Br)c1C(F)(F)F,Potency,[20],39.8 µM (active)
same,Potency,[21],inactive
same,max response,[11],0.12%
same,Potency,[12],2.24 µM (active)
same,activation,[15],-4.34% (inactive)
same,max response,[16],14.2% (inactive)
same,Potency,[14],inactive
same,Potency,[19],6.31 µM (active)
same,outcome,[22],inactive
O=C1[O][Sb-]23[O]C(=O)C([O]2)C2[O][Sb-]4([O]C(=O)C([O]4)C1[O]3)[O]C2=O,Potency,[23],inactive
COc1cccc(C2CC3C(=O)C=CC2N3Cc2ccccc2)c1 (stereo not given),Potency,[2],28.2 µM (active)
CON=C(C(=O)OC)c1ccccc1CO/N=C(\C)c1cccc(C(F)(F)F)c1,Potency,[20],35.5 µM (active)
same,outcome,[24],inactive
same,Potency,[21],inactive
same,Potency,[13],8.63 µM (active)
same,Potency,[25],5.01 µM (active)
same,activation,[26],3.5% (inactive)
same,max response,[16],3.69% (inactive)
same,Potency,[14],inactive
same,max response,[18],-22.9% (inactive)
same,Potency,[19],inactive
same,max response,[27],-14.4% (inactive)
Cc1ccc(N)c([N+](=O)[O-])c1,outcome,[28],inactive
same,Potency,[29],inactive
